The source of these data is the supplement of paper PMC12819154, “High-throughput peptide-centric local stability assay extends protein–ligand identification to membrane proteins, tissues and bacteria” (Nature Structural & Molecular Biology, 2025).

UniProt Q9QZS5, sequence (Q9QZS5 whole entry): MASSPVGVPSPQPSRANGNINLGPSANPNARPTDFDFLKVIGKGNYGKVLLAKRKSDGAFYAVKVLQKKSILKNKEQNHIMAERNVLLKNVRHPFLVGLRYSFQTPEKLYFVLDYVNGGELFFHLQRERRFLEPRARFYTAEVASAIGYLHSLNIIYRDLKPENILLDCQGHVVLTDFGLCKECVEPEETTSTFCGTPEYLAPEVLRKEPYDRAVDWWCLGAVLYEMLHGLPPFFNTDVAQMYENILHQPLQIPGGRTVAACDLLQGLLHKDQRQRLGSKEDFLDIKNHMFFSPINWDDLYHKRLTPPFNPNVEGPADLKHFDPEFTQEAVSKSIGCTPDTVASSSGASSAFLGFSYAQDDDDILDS
UniProt P53395, sequence (P53395 whole entry): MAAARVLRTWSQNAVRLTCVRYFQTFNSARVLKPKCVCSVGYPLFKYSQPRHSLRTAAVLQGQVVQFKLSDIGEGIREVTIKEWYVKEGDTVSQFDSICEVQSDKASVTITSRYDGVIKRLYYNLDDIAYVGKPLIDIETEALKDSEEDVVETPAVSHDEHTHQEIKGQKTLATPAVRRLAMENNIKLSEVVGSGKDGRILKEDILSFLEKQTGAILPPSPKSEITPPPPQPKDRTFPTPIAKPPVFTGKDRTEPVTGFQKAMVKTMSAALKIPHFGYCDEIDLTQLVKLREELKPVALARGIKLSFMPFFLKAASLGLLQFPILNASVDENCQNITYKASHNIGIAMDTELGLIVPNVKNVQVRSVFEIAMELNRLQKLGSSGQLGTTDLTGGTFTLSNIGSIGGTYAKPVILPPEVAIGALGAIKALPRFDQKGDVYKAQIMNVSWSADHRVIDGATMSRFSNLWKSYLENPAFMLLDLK
UniProt Q9QXD1, sequence (Q9QXD1 whole entry): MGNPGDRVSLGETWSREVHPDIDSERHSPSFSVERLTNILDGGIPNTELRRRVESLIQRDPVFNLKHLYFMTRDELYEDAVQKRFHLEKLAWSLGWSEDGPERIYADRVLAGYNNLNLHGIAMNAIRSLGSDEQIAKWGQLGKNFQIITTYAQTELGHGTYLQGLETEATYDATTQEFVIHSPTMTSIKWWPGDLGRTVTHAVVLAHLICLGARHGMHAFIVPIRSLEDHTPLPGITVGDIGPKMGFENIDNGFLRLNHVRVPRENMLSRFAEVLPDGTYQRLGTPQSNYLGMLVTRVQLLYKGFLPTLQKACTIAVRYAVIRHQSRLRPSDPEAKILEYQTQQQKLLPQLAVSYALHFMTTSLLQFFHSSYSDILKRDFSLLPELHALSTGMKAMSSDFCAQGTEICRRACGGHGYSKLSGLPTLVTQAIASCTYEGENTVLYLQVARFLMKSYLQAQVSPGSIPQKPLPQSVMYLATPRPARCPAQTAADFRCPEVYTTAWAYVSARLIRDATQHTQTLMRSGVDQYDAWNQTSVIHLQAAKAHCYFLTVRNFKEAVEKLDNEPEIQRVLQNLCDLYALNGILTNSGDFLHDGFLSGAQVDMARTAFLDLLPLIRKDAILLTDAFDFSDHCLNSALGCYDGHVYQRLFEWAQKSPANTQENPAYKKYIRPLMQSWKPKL
UniProt Q924L1, sequence (Q924L1 whole entry): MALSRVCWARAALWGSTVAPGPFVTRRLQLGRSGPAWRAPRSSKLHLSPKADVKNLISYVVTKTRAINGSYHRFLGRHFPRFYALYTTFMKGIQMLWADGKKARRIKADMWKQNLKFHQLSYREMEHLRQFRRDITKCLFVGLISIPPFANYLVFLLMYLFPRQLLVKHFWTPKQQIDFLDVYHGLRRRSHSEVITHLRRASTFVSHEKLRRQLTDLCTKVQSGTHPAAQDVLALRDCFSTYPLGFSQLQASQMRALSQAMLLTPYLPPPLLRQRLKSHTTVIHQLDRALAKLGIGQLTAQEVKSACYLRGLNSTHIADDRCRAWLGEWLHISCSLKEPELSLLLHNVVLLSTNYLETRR
UniProt O35945, sequence (O35945 whole entry): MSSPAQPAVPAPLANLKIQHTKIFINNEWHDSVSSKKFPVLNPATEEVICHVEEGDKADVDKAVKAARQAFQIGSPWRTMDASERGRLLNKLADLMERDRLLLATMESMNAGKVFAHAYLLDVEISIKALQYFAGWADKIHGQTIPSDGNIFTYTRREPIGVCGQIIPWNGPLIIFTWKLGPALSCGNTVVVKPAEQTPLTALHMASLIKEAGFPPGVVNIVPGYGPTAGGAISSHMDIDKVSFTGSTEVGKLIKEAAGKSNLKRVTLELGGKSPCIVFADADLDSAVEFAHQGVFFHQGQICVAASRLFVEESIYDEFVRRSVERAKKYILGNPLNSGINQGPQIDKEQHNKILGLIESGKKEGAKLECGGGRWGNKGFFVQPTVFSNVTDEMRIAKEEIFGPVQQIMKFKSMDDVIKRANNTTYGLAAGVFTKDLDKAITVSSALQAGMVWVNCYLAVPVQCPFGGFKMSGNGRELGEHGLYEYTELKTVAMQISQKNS
UniProt P50285, sequence (P50285 whole entry): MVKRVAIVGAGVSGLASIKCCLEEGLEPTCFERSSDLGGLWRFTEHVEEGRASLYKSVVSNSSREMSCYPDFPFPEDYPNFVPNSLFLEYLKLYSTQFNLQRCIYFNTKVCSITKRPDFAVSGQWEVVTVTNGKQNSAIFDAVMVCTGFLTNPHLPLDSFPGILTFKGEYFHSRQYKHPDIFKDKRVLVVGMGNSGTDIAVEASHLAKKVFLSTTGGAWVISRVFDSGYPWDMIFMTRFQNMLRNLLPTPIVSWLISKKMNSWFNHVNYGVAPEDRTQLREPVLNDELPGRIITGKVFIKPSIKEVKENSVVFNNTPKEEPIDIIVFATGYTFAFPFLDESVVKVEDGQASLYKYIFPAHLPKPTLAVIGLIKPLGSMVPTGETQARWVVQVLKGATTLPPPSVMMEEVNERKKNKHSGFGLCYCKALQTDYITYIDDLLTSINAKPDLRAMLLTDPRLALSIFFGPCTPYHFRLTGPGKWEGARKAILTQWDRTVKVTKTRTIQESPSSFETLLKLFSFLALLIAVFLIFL
UniProt Q04735, sequence (Q04735 whole entry): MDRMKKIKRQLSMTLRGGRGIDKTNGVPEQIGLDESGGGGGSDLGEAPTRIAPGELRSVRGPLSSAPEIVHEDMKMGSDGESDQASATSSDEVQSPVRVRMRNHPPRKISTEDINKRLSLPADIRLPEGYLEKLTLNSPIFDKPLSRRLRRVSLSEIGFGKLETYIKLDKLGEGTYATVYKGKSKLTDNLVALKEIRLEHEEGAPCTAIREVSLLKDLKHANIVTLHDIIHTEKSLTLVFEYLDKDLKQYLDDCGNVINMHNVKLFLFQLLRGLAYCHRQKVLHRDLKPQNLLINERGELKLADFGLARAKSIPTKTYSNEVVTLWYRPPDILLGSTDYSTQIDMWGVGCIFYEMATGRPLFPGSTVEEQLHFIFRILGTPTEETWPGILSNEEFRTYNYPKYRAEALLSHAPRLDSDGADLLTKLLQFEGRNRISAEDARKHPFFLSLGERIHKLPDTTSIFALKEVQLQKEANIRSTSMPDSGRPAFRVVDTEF
UniProt Q91XD8, sequence (Q91XD8 whole entry): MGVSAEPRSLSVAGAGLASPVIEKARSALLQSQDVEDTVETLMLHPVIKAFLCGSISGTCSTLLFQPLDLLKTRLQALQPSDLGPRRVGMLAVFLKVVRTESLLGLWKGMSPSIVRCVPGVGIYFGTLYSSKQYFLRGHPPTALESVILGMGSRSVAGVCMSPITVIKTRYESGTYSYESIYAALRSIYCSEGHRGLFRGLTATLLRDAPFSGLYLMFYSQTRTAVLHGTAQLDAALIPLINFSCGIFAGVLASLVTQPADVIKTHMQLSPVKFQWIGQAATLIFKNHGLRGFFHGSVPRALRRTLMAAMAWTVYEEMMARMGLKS
UniProt P22315, sequence (P22315 whole entry): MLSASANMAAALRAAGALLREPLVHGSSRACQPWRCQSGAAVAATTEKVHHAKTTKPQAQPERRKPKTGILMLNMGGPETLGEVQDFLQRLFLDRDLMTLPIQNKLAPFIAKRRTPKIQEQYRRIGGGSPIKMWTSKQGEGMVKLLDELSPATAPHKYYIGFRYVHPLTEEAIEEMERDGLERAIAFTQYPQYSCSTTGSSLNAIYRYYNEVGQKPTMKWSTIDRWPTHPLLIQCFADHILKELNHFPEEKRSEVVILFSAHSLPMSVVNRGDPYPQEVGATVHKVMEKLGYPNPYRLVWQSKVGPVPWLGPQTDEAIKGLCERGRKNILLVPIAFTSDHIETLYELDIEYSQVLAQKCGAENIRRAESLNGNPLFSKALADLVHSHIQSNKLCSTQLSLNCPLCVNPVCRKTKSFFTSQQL
UniProt Q8C4X2, sequence (Q8C4X2 whole entry): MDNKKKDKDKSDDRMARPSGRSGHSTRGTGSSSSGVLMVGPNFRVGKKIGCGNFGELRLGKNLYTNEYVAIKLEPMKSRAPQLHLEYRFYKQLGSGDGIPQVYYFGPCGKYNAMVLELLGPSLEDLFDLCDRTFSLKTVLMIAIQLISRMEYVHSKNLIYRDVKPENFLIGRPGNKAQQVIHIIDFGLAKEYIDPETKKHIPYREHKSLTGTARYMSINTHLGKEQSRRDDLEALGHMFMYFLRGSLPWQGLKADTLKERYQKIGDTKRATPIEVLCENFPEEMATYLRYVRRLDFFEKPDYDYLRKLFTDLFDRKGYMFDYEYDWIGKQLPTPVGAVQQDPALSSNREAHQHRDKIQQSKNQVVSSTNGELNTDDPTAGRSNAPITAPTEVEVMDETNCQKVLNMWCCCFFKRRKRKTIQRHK

Compound in the experiment: CN[C@@H]1C[C@H]2O[C@@](C)([C@@H]1OC)n1c3ccccc3c3c4c(c5c6ccccc6n2c5c31)C(=O)NC4 [staurosporine]
Briefly: log2 fold change of tryptic peptide abundance, ligand vs vehicle (limited proteolysis) (log2 ratio); higher = more trypsin-susceptible (destabilized). The note with it: ligand concentration: 20 uM; sample: mouse liver crude lysate; replicate design: treated separately.
In the case of “UniProt Q9QXD1 (peptide sequence: LFEWAQK, peptide start residue: 649)”, the log2 fold change was -0.551.

As to “UniProt Q8C4X2 (peptide sequence: DVKPENFLIGRPGNK, peptide start residue: 162)”, the log2 fold change was -1.22.

For the target “UniProt P50285 (peptide sequence: TQLREPVLNDELPGR, peptide start residue: 277)”, the log2 fold change turned out to be 0.327.

“UniProt Q9QZS5 (peptide sequence: TVAACDLLQGLLHKDQR, peptide start residue: 258)”: the log2 fold change was -2.7.

Consider “UniProt Q91XD8 (peptide sequence: LQALQPSDLGPR, peptide start residue: 75)”, for which the log2 fold change is -0.916.

“UniProt Q04735 (peptide sequence: LEHEEGAPCTAIR, peptide start residue: 154)”: the log2 fold change is -2.38.

For “UniProt Q9DB30 (peptide sequence: IMEVSAER, peptide start residue: 54)”, the log2 fold change was -3.03.

Consider “UniProt P35980 (peptide sequence: TNSTFNQVVLK, peptide start residue: 39)”, for which the log2 fold change is 0.658.

In the case of “UniProt P43142 (peptide sequence: YLPKEQAR, peptide start residue: 334)”, the log2 fold change was -0.325.

On to “UniProt O35945 (peptide sequence: TVAMQISQK, peptide start residue: 491)”, for which the log2 fold change is -0.312.

With “UniProt Q924L1 (peptide sequence: NLISYVVTK, peptide start residue: 55)”, the log2 fold change amounted to 0.543.

In the case of “UniProt P53395 (peptide sequence: DRTEPVTGFQK, peptide start residue: 251)”, the log2 fold change stood at 0.423.

Consider “UniProt P26443 (peptide sequence: HYSEAAADREDDPNFFK, peptide start residue: 52)”, for which the log2 fold change is 0.262.

Consider “UniProt P22315 (peptide sequence: LFLDRDLMTLPIQNK, peptide start residue: 91)”, for which the log2 fold change is -1.03.
